Data taken from PubChem BioAssay AID2550 (Johns Hopkins Ion Channel Center, 2010).
Screen size: about 310,000 compounds; about 380 (0.12%) were called active. The sample holds actives, similar compounds and a random draw of the others, so the mix is not that of the screen.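 The calls were made as follows: active = B-score of the integrated fluorescence ratio above library mean plus 3 SD, and starting fluorescence ratio within library mean plus 5 SD; inactive = the rest.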

Molecular target: Short transient receptor potential channel 6 (Mus musculus) (UniProt Q61143)
Sequence (Q61143 whole entry, looked up): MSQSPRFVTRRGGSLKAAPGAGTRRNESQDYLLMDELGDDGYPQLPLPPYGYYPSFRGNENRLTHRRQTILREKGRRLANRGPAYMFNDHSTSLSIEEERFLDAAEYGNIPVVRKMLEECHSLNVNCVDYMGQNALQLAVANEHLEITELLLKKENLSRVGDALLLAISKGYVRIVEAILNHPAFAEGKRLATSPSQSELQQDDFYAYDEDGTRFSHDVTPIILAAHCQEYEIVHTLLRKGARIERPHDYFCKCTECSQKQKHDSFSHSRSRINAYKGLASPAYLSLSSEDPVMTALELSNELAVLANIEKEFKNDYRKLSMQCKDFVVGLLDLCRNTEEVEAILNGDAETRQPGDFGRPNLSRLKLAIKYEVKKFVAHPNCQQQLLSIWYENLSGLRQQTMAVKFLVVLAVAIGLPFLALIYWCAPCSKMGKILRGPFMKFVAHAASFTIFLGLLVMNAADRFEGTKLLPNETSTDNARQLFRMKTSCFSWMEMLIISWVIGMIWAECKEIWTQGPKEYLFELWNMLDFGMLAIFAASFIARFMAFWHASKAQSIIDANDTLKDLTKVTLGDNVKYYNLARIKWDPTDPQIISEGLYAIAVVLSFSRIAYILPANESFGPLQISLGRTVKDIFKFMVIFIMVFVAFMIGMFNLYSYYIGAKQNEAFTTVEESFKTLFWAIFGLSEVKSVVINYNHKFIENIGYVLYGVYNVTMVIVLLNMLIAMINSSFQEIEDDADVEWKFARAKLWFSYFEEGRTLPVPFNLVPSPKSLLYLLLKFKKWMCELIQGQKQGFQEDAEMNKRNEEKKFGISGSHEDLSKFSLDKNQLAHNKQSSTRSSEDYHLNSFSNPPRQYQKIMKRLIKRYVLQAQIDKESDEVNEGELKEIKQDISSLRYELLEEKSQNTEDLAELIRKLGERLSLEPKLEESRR
Test: mouse TRPC6 channel activators, primary screen, cell-based, HEK293, membrane potential dye (AID 2550);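 also: higher score means more depolarization so channel activation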
Conditions: HEK293-TRPC6 membrane potential dye fluorescence, at 10 µM; active compounds read high

Row | SMILES | B-score
1 | O=C(COc1ccc2ccc(=O)oc2c1)NCC(O)c1ccccc1 (centres undefined) | inactive
2 | COc1ccc(NC(=O)c2oc3ccc(S(=O)(=O)N4CCOCC4)cc3c2C)cc1 | inactive
3 | C=CCN1C(=NC(=O)COc2ccccc2)SC2CS(=O)(=O)CC21 (centres undefined) | inactive
4 | CCOc1ccc(S(=O)(=O)N2CCCCCC2)c2ccccc12 | inactive
5 | CCO/C=C1\C(=O)N(c2ccc(OCC)cc2)C(=O)c2ccccc21 | inactive
6 | C=CCc1cc(S(=O)(=O)c2ccc(O)c(CC=C)c2)ccc1O | inactive
7 | CCc1ccc(/C=N/NC(=O)c2nnn(-c3nonc3N)c2CN2CCc3ccccc32)cc1 | inactive
8 | Cc1cc(C)nc(SC(C)C(=O)N/N=C/c2cccs2)n1 (centres undefined) | inactive
9 | Cc1ccc(Cl)cc1N1CCN(C(=O)c2cccc3c(=O)c(C)c(-c4ccccc4)oc23)CC1 | inactive
10 | CC(NC(=O)CNC(=O)Cc1cccc2ccccc12)c1ccc(S(N)(=O)=O)cc1 (centres undefined) | inactive
11 | CCC(c1nnc(SCC(=O)NNC(=O)c2ccccc2)n1Cc1ccccc1)N(C)C (centres undefined) | inactive
12 | CCOc1ccc(-c2c(C)n([O-])c3c([n+]2=O)CCCC3)cc1 | inactive
13 | O=C1/C(=C\c2ccsc2)NC(=S)N1c1ccccc1 | inactive
14 | CCC(C(=O)OC)n1cnc2scc(-c3ccc(C)cc3)c2c1=O (centres undefined) | inactive
15 | CN1CCN(/N=C/c2ccc(-c3ccc([N+](=O)[O-])cc3)o2)CC1 | 16.2 (active)
16 | Cc1cc(Cl)ccc1C(=O)C1CCCN(C(=O)CCN2CCCO2)C1 (centres undefined) | inactive
17 | O=C(Nc1cc(-c2nn(CC(=O)N3CCCCC3)c(=O)c3ccccc23)ccc1N1CCOCC1)c1ccc(Cl)cc1 | inactive
18 | O=c1[nH]oc(O)c1-c1ncc(C(F)(F)F)cc1Cl | inactive
19 | O=S(=O)(c1cccc2nonc12)N1CCN(c2cccc(Cl)c2)CC1 | inactive
20 | Cc1ccc(NC(=O)C2CCN(S(=O)(=O)c3ccc4c(c3)NC(=O)CO4)CC2)cc1C | inactive
21 | COc1cccc(CNC(=O)C2CC(=O)N(C3CCCCCCC3)C2)c1 (centres undefined) | inactive
22 | Nc1c(C(=O)c2cccs2)sc2nsc(SCCN3CCCCC3)c12 | 19.2 (active)
23 | COC(=O)[C@@H](Cc1ccccc1)NC(=O)NCCc1ccccc1 | inactive
24 | CC(C)(C)NCc1cc(Br)ccc1OC1CCCC1 | inactive
25 | COc1ccc(C(C)C)cc1S(=O)(=O)Nc1ncn[nH]1 | inactive

Row | SMILES | B-score
26 | CCc1ccc2nc(Nc3ncc(C(C)=O)c(C)n3)nc(C)c2c1 | inactive
27 | O=C1CC2(CC(c3ccc(Cl)cc3)=NO2)C(=O)N1c1ccccc1 (centres undefined) | inactive
28 | N#C/C(=C/c1ccc(N2CCCCC2)o1)C(=O)NCCc1c[nH]c2ccccc12 | 33.2 (active)
29 | C[C@]1(C(=O)NCCc2c[nH]c3ccccc23)C=C[C@@H](Cc2ccccc2)N1C(=O)c1ccccc1 | inactive
30 | COc1cccc(OC)c1C(=O)Nc1c(C(=O)N2CCN(c3ccccn3)CC2)oc2ccccc12 | inactive
31 | O=C(COc1ccccc1)Nc1nonc1NC(=O)COc1ccccc1 | inactive
32 | CN1C(CC(=O)Nc2ccc(Br)cc2)c2ccccc2CC1(C)C (centres undefined) | inactive
33 | CCOC(=O)c1sc2nc(CSCC(=O)OCc3ccc(C(=O)OC)o3)[nH]c(=O)c2c1C | 18.9 (active)
34 | CC(=O)N(Cc1cccs1)C1CCOC(C)(C)C1 (centres undefined) | inactive
35 | CCCCNC(=O)N1CCN(S(C)(=O)=O)CC1 | inactive
36 | Cc1cccc(NC(=O)C(C)N2C(=O)C3C4CC(C(Br)C4Br)C3C2=O)c1 (centres undefined) | inactive
37 | COc1cccc2c1CCC(NC(C)=O)C2=O (centres undefined) | inactive
38 | CCCN(CCc1ccccc1)C1CCc2c(O)cccc2C1 (centres undefined) | 16.8 (active)
39 | CCN(CC(=O)NCc1ccc(Cl)cc1)C(=O)CSc1ccccc1 | inactive
40 | COc1ccccc1CN1CCNC(=O)C1CC(=O)N(C)CC1CCOCC1 (centres undefined) | inactive
41 | CC(=O)c1cc2c(cc1NC(=O)CN1CCCCCC1)OCO2 | inactive
42 | O=C(CN1C2=NCCN2c2ccccc21)c1cccs1 | inactive
43 | Cc1cccc(CCNS(=O)(=O)c2ccc3c(c2)NC(=O)CO3)c1 | inactive
44 | O=C(NCCNc1ccccc1[N+](=O)[O-])c1ccccc1F | inactive
45 | CCOC(CNC(=O)C(=O)NCC(c1ccco1)N1CCN(c2ccc(OC)cc2)CC1)OCC (centres undefined) | inactive
46 | Cc1nn(C)c(C)c1S(=O)(=O)N1CCC(CO)(Cc2ccc(Cl)cc2)CC1 | inactive
47 | COc1ccc(CNC(=O)COC(=O)/C=C/c2ccc(S(=O)(=O)N3CCOCC3)cc2)cc1 | inactive
48 | CCC(C)N1C(=O)S/C(=C/c2ccc(Sc3nc4ccccc4[nH]3)o2)C1=O (centres undefined) | inactive
49 | C=CCc1ccc(OCCOc2cccc(/C=N/n3cnnc3)c2)c(OC)c1 | inactive
